The values below come from PubChem BioAssay (NCI).

Compounds without any hit were thinned out: in the full panel of roughly 83,000, 20% have a hit.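 Growth was measured after 48 h exposure to one concentration of compound in 96-well plates. Values under 10 count as active.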 Calls of active or inactive are those of the source.

The test system of the test is 786-0 renal. Briefly: NCI-60 one-dose screen, 48 h (100 = growth as untreated, 0 = no growth, -100 = all killed). To be noted: 10 µM unless noted.
Consider `COc1cc(-c2nc(C(=O)NCC(=O)NO)nn2-c2ccc(Cl)cc2)cc(OC)c1OC`, for which the growth is 101% (inactive).
For `C=C1C(=O)O[C@H]2[C@H]1CC/C(C=Nc1ccc(C(F)(F)F)cc1N)=C\CC[C@@]1(C)O[C@@H]21` the value was 25% (inactive).
For the compound `CSc1nc(NCCO)c(C#N)c(-c2cccc([N+](=O)[O-])c2)n1`, the growth is 100% (inactive).
In the case of `Cn1c(=O)[nH]c(=O)c2nc(CCC(=O)NCCC(=O)O)c(=O)[nH]c21`, the growth is 109% (inactive).
Consider `C=CC(=O)Nc1cccc(-c2nc(SC)nc(Nc3ccccc3OC)c2C#N)c1`, for which the growth is 11.6% (inactive).
As for `CC1=C[C@H]2c3c(c(O)c(O)c4oc5c(C)cccc5c(=O)c34)[C@H](c3cc(O)c(O)c4oc5c(C)cccc5c(=O)c34)[C@H]2C(C)(C)C1`, the growth was -3.44% (active).
For `COc1ccc(/C=C(\C#N)C(=O)Nc2cccc(Nc3nc(SC)nc(-c4cccc([N+](=O)[O-])c4)c3C#N)c2)cc1OC` the value was 106% (inactive); for `CCN(CC)c1ccc(/C=N\NC(=O)/C=C/C=C/c2ccc3c(c2)OCO3)c(O)c1`, 47.2% (inactive).
For `CC(C)(C)c1cc(/C=N\NC(=O)/C=C/C=C/c2ccc3c(c2)OCO3)c(O)c(C(C)(C)C)c1` the value was 85.4% (inactive); for `CN(C)CCCNc1c2ccccc2nc2ccccc12`, 88.6% (inactive); for `CN1CCN(c2nc(NCCCCNc3ccnc4cc(Cl)ccc34)c3ccccc3n2)CC1`, 74.9% (inactive).
The value for `COc1cc2c(cc1-c1c(C)noc1C)ncc1nc(C3CCOCC3)n([C@@H](C)COC(F)F)c12` was 49.6% (inactive).
As for `CC(C)C[C@@H](NC(=O)[C@@H](Cc1ccccc1)NC(=O)c1cnccn1)B1Oc2ccc(C[C@H](NC(=O)[C@H](Cc3ccc4c(c3)OB([C@@H](CC(C)C)NC(=O)[C@@H](Cc3ccccc3)NC(=O)c3cnccn3)O4)NC(=O)[C@@H](N)CC3CCC4OB([C@@H](CC(C)C)NC(=O)[C@@H](CC5CCCCC5)NC(=O)C5CNCCN5)OC4C3)C(=O)NCCCC[C@@H]3NC(=O)[C@@H](Cc4ccccc4)NC(=O)[C@H](CC(=O)O)NC(=O)CNC(=O)[C@H](CCCNC(=N)N)NC3=O)cc2O1` (some centres undefined), the growth was -12.6% (active).
In the case of `CCc1nc(N)nc(N)c1C#CC(C)c1cc(-c2ccnc(C)c2)c2oc(C)nc2c1` (centres undefined), the growth is 6.31% (active).
The value for `COc1ccc(/C=C/c2nc3ccccc3nc2/C=C/c2ccc(OC)cc2)cc1` was 88.8% (inactive); that for `Cc1nc(/N=C(\N)NC(=O)Nc2cccc([N+](=O)[O-])c2)sc1C` was 90.5% (inactive).
As for `CCCCN(CCCC)CCCn1c(-c2ccccc2)ccc1-c1ccccc1`, the growth was 72.7% (inactive).
As to `Oc1ccc(N=Cc2ccccc2O)cc1`, the growth is 93.4% (inactive).
Take `NC(N)=N/N=C(/c1ccccc1)c1ccc(F)cc1`: the growth was 18.6% (inactive).
Regarding `COc1ccc(Nc2nc(SC)nc(-c3cccc([N+](=O)[O-])c3)c2C#N)cc1`, the growth is 21.8% (inactive).
The value for `COc1ccc(CCNc2nc3c(c(=O)n(Cc4ccc(Br)cc4)c(=O)n3C)n2C)cc1OC` was 102% (inactive); that for `COc1cccc(Nc2nc(SC)nc(-c3cccc([N+](=O)[O-])c3)c2C#N)c1` was 36.4% (inactive); that for `CCCCC/C(C=C(C#N)C#N)=C/c1ccccc1` was 87% (inactive).
For `Cn1c(=O)c2c(nc3n(-c4ccc(Cl)cc4Cl)c(Sc4nc(-c5ccccc5)c(C#N)c(=O)[nH]4)cn23)n(C)c1=O`, the growth was 15.1% (inactive).
For `Cc1ccc(C2=NN3C(C2)c2cc(Br)ccc2OC32CCN(Cc3ccccc3)CC2)o1` (centres undefined) the value was 103% (inactive); for `CCCCCCN(CCCCCC)C(=N)c1ccnc2ccccc12`, 57% (inactive).
`O=C1Nc2c(ccc(Cl)c2Cl)/C1=C\c1ccc(C(F)(F)F)cc1`: the growth was 90.7% (inactive).
Take `C=CC(=O)Nc1cccc(-c2nc(SC)nc(NCc3ccccc3)c2C#N)c1`: the growth is 66% (inactive).
As for `CC1=CC(C)(C)Nc2ccc(Cc3ccc4c(c3)C(C)=CC(C)(C)N4)cc21`, the growth was 97.1% (inactive).
The value for `CCCN1CCN(c2ccc3nc(-c4ccc5nc(-c6ccc(OCC)cc6)[nH]c5c4)[nH]c3c2)CC1` was 16.3% (inactive).
As to `COc1ccc(C(=O)COc2ccc(/C=C3\COc4ccc(OC)cc4C3=O)cc2)cc1`, the growth was 90.5% (inactive).
In the case of `CC(=O)O[C@H]1C(=O)[C@@]2(C)[C@H]([C@H](OC(=O)c3ccccc3)[C@]3(O)C[C@H](OC(=O)[C@H](OC(=O)CCC(=O)OC4CCC(S/N=C(N)/N=C(\N)N(C)C)CC4)[C@@H](NC(=O)c4ccccc4)c4ccccc4)C(C)=C1C3(C)C)[C@]1(OC(C)=O)CO[C@@H]1C[C@@H]2O` (some centres undefined), the growth was 33.3% (inactive).
As for `CCOc1ccc(-n2nc(C(=O)Nc3cc(OC)c(OC)c(OC)c3)nc2-c2cc(OC)c(OC)c(OC)c2)cc1`, the growth was 77.1% (inactive).
Regarding `C=C1C(=O)O[C@H]2[C@H]1CC/C(COC(=O)c1cc3cc(OC)ccc3[nH]1)=C\CC[C@@]1(C)O[C@@H]21`, the growth was -87.6% (active).
For `COc1cc(Nc2cc(C)nc(N3CCN(c4ccnc5cc(Cl)ccc45)CC3)n2)cc(OC)c1` the value was -13.1% (active); for `N#CN1CCC[C@H]1C(=O)N1CCc2c(-c3[nH]nc4ncccc34)cccc21`, 9.59% (active).
In the case of `Cc1cc(C)nc(SC2=C(Nc3cccc(Cl)c3)C(=O)N(Cc3ccccc3)C2=O)n1`, the growth is 72.1% [30 µM] (inactive).
Consider `O=C(COc1cccc(/C=C2\COc3ccccc3C2=O)c1)Nc1nccs1`, for which the growth is 95.5% (inactive).
As to `C=C(C)C(=O)Nc1ccc(NC(C)C)cc1`, the growth was 96.8% (inactive).
